Results: the supplement of paper PMC12819154, “High-throughput peptide-centric local stability assay extends protein–ligand identification to membrane proteins, tissues and bacteria” (Nature Structural & Molecular Biology, 2025)

Compound: Nc1ncnc2c1ncn2[C@@H]1O[C@H](COP(=O)(O)OP(=O)(O)OP(=O)(O)O)[C@@H](O)[C@H]1O [adenosine 5'-triphosphate]
Experiment: log2 fold change of tryptic peptide abundance, ligand vs vehicle (limited proteolysis) (log2 ratio); higher = more trypsin-susceptible (destabilized)
Conditions: ligand concentration: 5 mM; sample: E. coli desalted lysate; replicate design: treated before aliquoting
Procedure: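 HT-PELSA: desalted E. coli K-12 BW25113 lysate (with 12 mM MgCl2) incubated with 5 mM ATP (pH 7) or water for 30 min at 25 C, then a 4 min trypsin pulse at 22 C. Peptides were quantified by DIA-MS (4 replicates). Value is the peptide log2 fold change (treated/control); negative = stabilized. Scale: negative = ligand-stabilized region.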
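Further: lysate desalted by size exclusion to strip endogenous ATP, peptide intensities built from DIA-NN precursor signals, and peptides missing any value discarded before comparison.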

UniProt P25740, sequence (P25740 whole entry): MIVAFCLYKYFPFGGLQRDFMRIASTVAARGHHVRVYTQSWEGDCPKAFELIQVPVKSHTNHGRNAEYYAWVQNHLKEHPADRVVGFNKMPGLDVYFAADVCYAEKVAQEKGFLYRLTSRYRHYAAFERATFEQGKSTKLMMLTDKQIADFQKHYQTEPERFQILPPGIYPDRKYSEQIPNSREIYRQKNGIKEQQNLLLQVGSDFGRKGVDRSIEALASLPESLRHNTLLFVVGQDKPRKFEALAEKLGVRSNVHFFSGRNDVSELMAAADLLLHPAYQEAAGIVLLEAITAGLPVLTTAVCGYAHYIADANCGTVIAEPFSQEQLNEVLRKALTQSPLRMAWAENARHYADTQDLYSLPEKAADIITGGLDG
UniProt P76010, sequence (P76010 whole entry): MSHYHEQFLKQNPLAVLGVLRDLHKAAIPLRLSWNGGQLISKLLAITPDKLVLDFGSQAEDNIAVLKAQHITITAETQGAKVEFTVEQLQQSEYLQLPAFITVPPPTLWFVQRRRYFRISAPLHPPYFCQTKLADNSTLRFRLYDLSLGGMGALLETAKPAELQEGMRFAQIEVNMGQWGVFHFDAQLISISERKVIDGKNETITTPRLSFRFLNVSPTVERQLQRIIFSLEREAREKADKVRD
UniProt P33667, sequence (P33667 whole entry): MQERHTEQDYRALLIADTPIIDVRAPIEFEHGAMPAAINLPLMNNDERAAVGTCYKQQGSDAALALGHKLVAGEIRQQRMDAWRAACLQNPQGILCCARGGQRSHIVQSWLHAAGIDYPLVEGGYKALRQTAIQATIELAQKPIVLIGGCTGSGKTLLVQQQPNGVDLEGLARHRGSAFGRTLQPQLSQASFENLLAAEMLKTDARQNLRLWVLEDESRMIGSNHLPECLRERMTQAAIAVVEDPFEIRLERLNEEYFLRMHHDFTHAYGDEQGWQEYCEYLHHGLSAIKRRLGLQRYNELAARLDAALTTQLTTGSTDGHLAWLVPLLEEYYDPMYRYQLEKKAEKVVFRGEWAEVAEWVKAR
UniProt P40719, sequence (P40719 whole entry): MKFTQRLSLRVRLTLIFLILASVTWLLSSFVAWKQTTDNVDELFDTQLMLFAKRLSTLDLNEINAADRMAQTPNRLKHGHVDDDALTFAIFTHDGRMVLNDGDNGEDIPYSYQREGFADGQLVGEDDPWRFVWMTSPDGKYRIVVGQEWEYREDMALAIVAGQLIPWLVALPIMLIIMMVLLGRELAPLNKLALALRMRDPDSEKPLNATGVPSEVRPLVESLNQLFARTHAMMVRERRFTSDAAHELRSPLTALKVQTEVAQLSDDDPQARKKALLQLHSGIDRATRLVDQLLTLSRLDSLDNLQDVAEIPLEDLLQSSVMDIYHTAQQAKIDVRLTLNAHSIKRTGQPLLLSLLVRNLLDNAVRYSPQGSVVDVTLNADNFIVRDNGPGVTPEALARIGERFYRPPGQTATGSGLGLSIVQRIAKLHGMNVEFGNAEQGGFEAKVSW
UniProt P06959, sequence (P06959 whole entry): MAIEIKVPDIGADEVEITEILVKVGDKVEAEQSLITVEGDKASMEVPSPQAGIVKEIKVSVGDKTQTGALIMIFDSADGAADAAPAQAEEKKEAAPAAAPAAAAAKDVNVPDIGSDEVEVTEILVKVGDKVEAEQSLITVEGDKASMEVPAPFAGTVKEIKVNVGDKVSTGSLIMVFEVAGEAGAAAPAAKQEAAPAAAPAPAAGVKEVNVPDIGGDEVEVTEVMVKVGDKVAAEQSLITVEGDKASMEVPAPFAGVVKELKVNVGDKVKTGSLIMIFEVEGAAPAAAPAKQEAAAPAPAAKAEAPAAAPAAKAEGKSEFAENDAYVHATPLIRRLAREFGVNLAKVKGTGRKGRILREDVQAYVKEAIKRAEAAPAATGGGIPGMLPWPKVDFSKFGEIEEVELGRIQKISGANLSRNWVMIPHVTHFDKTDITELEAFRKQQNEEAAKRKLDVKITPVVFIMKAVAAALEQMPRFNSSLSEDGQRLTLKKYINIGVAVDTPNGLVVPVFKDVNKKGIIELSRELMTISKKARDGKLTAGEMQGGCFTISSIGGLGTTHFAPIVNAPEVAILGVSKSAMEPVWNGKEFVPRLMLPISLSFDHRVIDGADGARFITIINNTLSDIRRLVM
UniProt P13035, sequence (P13035 whole entry): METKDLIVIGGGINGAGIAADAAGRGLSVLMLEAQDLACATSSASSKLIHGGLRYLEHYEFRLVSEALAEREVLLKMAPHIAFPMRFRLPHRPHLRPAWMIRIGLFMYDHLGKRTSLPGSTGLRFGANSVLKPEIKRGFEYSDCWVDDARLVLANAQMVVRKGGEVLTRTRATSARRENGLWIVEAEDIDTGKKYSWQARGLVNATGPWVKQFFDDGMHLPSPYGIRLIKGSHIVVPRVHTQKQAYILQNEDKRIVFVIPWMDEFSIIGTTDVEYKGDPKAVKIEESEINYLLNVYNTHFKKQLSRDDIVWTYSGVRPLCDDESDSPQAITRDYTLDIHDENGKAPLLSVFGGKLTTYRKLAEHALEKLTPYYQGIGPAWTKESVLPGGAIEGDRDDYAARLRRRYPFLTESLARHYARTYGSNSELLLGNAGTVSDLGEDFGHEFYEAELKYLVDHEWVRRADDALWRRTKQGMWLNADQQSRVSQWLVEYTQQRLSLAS
UniProt P00452, sequence (P00452 whole entry): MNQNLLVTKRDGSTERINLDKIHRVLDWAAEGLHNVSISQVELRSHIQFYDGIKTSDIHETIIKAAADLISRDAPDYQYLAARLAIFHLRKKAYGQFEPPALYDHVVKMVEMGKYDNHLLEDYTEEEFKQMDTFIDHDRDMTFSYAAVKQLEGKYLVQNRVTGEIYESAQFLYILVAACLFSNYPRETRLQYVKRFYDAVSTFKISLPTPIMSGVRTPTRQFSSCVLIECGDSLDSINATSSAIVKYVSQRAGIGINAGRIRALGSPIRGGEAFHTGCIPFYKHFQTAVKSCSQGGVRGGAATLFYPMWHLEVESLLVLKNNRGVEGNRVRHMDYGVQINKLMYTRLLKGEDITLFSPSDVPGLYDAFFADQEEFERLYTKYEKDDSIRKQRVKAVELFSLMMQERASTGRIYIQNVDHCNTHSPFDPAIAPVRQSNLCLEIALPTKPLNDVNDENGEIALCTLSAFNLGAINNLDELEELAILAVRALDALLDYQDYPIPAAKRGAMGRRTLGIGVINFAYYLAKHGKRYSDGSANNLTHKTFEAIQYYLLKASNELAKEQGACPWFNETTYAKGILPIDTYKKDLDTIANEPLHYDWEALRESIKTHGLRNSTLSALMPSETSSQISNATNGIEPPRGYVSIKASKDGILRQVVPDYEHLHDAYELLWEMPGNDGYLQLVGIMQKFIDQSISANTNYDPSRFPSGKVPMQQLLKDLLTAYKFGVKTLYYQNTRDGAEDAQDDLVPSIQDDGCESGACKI
UniProt P22188, sequence (P22188 whole entry): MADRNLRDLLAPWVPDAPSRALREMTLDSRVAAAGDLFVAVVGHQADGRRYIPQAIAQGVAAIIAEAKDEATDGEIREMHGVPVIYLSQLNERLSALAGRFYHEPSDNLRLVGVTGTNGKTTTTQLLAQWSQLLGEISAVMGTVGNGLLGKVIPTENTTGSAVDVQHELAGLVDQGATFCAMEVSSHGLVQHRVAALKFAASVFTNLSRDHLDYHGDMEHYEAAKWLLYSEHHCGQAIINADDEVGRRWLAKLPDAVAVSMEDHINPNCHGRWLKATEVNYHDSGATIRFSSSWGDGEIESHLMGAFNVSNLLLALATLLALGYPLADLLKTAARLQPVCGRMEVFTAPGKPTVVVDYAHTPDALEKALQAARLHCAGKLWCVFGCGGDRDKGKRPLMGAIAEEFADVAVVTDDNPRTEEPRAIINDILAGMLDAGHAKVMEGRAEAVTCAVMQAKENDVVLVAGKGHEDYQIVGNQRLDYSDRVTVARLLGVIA
UniProt P32157, sequence (P32157 whole entry): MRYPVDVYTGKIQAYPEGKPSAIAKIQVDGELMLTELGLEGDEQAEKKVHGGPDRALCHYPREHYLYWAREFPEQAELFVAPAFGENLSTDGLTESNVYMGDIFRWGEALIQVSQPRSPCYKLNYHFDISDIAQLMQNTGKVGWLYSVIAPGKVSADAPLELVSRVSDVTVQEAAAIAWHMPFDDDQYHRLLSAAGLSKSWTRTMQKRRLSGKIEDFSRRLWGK
UniProt P0A9L3, sequence (P0A9L3 whole entry): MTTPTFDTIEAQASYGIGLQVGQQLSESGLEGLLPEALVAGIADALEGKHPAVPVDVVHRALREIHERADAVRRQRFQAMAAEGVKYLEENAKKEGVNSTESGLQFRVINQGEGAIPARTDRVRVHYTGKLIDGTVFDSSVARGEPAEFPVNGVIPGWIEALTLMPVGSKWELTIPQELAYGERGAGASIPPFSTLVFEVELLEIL
UniProt P76419, sequence (P76419 whole entry): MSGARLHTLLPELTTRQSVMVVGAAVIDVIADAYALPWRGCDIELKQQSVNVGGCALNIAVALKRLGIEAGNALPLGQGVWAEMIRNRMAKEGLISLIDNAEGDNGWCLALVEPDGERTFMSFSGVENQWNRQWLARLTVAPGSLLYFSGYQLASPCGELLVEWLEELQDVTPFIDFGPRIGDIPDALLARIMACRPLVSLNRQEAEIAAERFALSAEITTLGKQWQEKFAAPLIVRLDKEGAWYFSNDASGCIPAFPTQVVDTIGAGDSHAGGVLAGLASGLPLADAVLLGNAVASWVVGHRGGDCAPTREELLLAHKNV

Target | log2 fold change
UniProt P33667 (peptide sequence: MIGSNHLPECLR, peptide start residue: 220) | 0.32
UniProt P25740 (peptide sequence: HYAAFER, peptide start residue: 123) | -0.355
UniProt P0A9L3 (peptide sequence: VINQGEGAIPARTDR, peptide start residue: 108) | 0.513
UniProt P22188 (peptide sequence: LWCVFGCGGDRDK, peptide start residue: 380) | -1.25
UniProt P76010 (peptide sequence: FLNVSPTVER, peptide start residue: 213) | -1.34
UniProt P32157 (peptide sequence: YPVDVYTGK, peptide start residue: 3) | -0.765
UniProt P13035 (peptide sequence: IGLFMYDHLGK, peptide start residue: 103) | 0.643
UniProt P40719 (peptide sequence: RFTSDAAHELR, peptide start residue: 239) | -2.75
UniProt P00452 (peptide sequence: FYDAVSTFK, peptide start residue: 196) | -3.51
UniProt P76419 (peptide sequence: GGDCAPTREELLLAHK, peptide start residue: 304) | -1.82
UniProt P06959 (peptide sequence: VDFSKFGEIEEVELGR, peptide start residue: 392) | 0.812
